This note sets out measurements from PubChem BioAssay (NCATS).

In assay [1] the target is Lysosomal acid glucosylceramidase (Homo sapiens) (UniProt P04062). In words: Glucocerebrosidase-p2 (AID 348; in the data active means potency below about 10 µM; further: potency means the concentration at half of the fitted maximal effect). As to conditions: purified GBA, blue fluorogenic substrate, 40 min. The method in brief:
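Normal human glucocerebrosidase (0.2 nM) with blue fluorogenic substrate (80 uM final) in citrate/phosphate pH 5.9 with 10mM sodium taurocholate, 0.01% tween-20; 40 min RT, NaOH/glycine stop; fluorescence Ex 365/Em 440; AC50 from a titration from 0.6 nM upwards.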

Assay [2] is described as follows: AP1 Signaling Pathway (AID 357).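 Further: ME-180 reporter cells stimulated with EGF at its EC50 level; on the % scale 0 is the no-effect control and ±100 the full control effect.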 As to conditions: ME-180 AP-1-bla reporter, EGF-induced, beta-lactamase ratio, 5 h; at 7.69 µM (top of the series) unless noted. The method in brief:
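AP-1-bla ME-180 cells, Opti-MEM + 0.5% dialyzed FBS, plated overnight 37 °C. Cpd titration + EC50 EGF, 5 h 37 °C. CCF4 2.5 h RT; ex 405, em 460/530 ratio → %activity, AC50.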

A short description of assay [3]: NFAT Signaling Pathway (AID 444).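 Further: carbachol stimulus at about its EC50 of 1 µM final; on the % scale 0 is the no-effect control and ±100 the full control effect.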 As to conditions: Jurkat NFAT-bla M1, carbachol, beta-lactamase ratio, 5 h; at 7.69 µM (top of the series) unless noted. Summed up: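 Read-out: CCF4 FRET ratio (460 nm/530 nm) after 1 h RT dye loading, used for %activity and AC50 from titration series. Cells: Jurkat NFAT-β-lactamase/M1 line, treated with compound plus 1 uM carbachol for 5 h, 37 °C.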

Assay [4] is described as follows: Stat Signaling Pathway (AID 446).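 Further: ME-180 cervical cancer cells given 40 pM IL-6 alongside compound; SIE-controlled beta-lactamase reporter measured as 460/530 nm FRET emission ratio; on the % scale 0 is the no-effect control and ±100 the full control effect.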 As to conditions: ME-180 SIE beta-lactamase reporter, IL-6 stimulated, 5 h; at 7.69 µM (top of the series) unless noted. Summed up:
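FRET read-out (405 nm excitation, 460/530 nm emission) of a beta-lactamase reporter under a STAT-inducible element in ME-180 cervical carcinoma cells. Cells with compound receive 40 pM IL-6 for 5 h. Values are normalised to AC90 stimulation and AC90 JAK-inhibitor controls.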

In assay [5] the target is Glucocorticoid receptor (Homo sapiens) (UniProt P04150). In words: GR-EFC Redistribution (AID 451; calls by dose curve; further: potency means the concentration at half of the fitted maximal effect). As to conditions: CHO-K1 GR-EFC translocation, beta-gal luminescence, 2 h. The method in brief: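 Translocation of GR-ED fusion to nuclear EA restores b-gal, read by luminescence after 1 h room-temperature detection. Engineered CHO-K1 biosensor cells, 1,000/well, exposed 2 h at 37 C to titrations up to 46 uM final.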
Sequence of Glucocorticoid receptor (Homo sapiens) (P04150 whole entry, looked up, the tested form may be a part): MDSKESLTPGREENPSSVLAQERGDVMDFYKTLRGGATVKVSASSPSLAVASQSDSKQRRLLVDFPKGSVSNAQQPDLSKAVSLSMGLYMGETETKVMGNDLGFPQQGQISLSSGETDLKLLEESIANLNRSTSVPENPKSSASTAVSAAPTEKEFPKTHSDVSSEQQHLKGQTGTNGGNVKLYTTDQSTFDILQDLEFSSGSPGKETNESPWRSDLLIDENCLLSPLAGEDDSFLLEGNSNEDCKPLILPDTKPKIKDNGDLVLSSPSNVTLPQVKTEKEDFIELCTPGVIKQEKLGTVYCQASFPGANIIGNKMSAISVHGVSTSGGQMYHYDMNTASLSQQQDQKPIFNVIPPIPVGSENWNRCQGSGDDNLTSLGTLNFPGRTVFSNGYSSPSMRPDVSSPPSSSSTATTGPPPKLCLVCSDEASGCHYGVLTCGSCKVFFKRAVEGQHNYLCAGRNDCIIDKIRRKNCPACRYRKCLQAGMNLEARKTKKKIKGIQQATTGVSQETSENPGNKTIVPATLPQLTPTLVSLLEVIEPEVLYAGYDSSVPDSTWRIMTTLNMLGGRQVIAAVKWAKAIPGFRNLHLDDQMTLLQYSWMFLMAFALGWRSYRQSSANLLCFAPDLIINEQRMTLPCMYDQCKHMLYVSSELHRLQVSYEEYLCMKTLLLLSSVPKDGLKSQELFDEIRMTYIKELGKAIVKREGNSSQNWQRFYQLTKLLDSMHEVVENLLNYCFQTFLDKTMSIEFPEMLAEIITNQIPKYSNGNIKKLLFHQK

Assay [6] addresses Mitogen-activated protein kinase 10 (Mus musculus) (UniProt Q61831). In words: JNK3 AlphaScreen Assay (AID 530).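 Further: kinase came from lysate of stimulated human HepG2 cells; signal reports phosphorylation of biotinylated GST-cJun 1-79 at Ser73 with 10 µM ATP; on the % scale 0 is the no-effect control and ±100 the full control effect.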 As to conditions: JNK3 lysate, c-Jun phosphorylation; series mostly up to 57.1 µM. Summed up: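 Kinase buffer: 20 mM Tris-HCl pH 7.6, 10 mM MgCl2, 1 mM DTT, 0.1 mM Na3VO4, 0.01% Tween-20; ATP 10 uM. Substrate biotin-GST-cJun(1-79), enzyme from activated HepG2 lysates. Detection by Ser73 phospho-antibody AlphaScreen.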

In assay [7] the target is 3',5'-cyclic-AMP phosphodiesterase 4B (Homo sapiens) (UniProt Q07343). In words: qHTS Assay for Inhibitors of PDE-IV (AID 607; active means well fitted activation curve with a large enough effect in the main read-out, with a control signal flat, not every such curve was filed as active; further: % of control where 0% means no effect). As to conditions: HEK293 ACTOne CNG channel cells, membrane potential fluorescence; series mostly up to 22.9 µM. The method in brief: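 Cell-based read-out of cAMP via a modified cyclic nucleotide-gated channel and membrane potential dye (535/590 nm) in HEK293 cells expressing PDE4 endogenously. Compounds tested up to 22.9 uM final; 100 uM RO 20-1724 reference.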
Sequence of 3',5'-cyclic-AMP phosphodiesterase 4B (Homo sapiens) (Q07343 whole entry, looked up): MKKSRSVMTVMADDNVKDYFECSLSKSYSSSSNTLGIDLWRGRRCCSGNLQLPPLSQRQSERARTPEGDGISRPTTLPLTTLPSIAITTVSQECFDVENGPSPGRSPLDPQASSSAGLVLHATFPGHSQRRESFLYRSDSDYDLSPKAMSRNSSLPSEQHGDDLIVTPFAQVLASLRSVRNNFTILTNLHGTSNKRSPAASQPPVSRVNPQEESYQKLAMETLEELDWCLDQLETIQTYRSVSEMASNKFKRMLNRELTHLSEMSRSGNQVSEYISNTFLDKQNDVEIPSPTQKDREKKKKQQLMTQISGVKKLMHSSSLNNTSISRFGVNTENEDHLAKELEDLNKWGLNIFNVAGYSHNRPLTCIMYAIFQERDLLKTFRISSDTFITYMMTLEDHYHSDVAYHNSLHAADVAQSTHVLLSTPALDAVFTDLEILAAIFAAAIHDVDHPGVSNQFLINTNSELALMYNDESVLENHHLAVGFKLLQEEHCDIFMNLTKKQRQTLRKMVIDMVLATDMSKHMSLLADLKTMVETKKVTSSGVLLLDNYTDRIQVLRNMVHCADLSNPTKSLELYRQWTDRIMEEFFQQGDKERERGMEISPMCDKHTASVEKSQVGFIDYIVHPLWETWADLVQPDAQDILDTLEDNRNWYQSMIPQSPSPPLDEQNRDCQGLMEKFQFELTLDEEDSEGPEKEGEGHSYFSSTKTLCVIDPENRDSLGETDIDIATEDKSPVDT

Assay [8] is described as follows: qHTS Assay for Lipid Storage Modulators (AID 1519; calls by dose curve). As to conditions: Drosophila S3 cells, BODIPY lipid droplet/cell ratio, laser cytometry, cells loaded with oleic acid; for activity change, negative = inhibition: at 57.5 µM (top of the series). Summed up: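 Cells seeded at 5,000 per well were treated with compounds over a concentration series and loaded with oleic acid (400 uM, as added). Lipid droplet fluorescence (488 nm excitation, 500-530 nm channel) was read by laser-scanning cytometry and normalized to 20 uM Triacsin C.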

Assay [9] in a line: Primary qHTS for small molecule stabilizers of the endoplasmic reticulum resident proteome: Secreted ER Calcium Modulated Protein (SERCaMP) assay (AID 1508630; active means well fitted inhibition curve with a large enough effect; further: on the % scale 0 is the no-effect control and ±100 the full control effect). As to conditions: SH-SY5Y GLuc-SERCaMP (Gaussia luciferase released on ER calcium loss) secretion, thapsigargin, luminescence; series mostly up to 38.4 µM. The method in brief:
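The SH-SY5Y reporter protocol was run at 3 concentrations up to 38.3 uM (primary) or 11 concentrations (follow-up): 16 h compound, 100 nM thapsigargin for 4 h, then extracellular luciferase luminescence.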

The nature of assay [10]: qHTS Assay for Identification of Small Molecule Agonists for Hypoxia Response Element Signaling Pathway (AID 914; active means well fitted activation curve with a large enough effect in the signal ratio, with a control signal flat, not every such curve was filed as active; the % refers to the signal ratio; further: % of control where 0% means no effect). As to conditions: ME-180 (cervical carcinoma) HRE-bla reporter, beta-lactamase ratio, CoCl2, 17 h; activation: stronger effect = higher value. Summed up: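 Reporter activity (beta-lactamase, CCF4 460nm/530nm ratio) in HRE-bla ME-180 cells is recorded after 17 h compound exposure with EC50 CoCl2 at 37 degrees Celsius. AC50 values come from titration data.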

The mark [11] stands for this setting: measured here: cell count channel max response.
The mark [12] stands for this setting: measured here: lipid channel max response.

Each structure is given as a SMILES string. Records with an inconclusive call do not appear. Activity calls are given as the source filed them. Unless noted, the call rests on the fitted dose curve; in most records, active means well fitted curve in either direction with a large enough effect (not every such curve was filed as active); inconclusive means small, poorly fitted or top-dose-only effect, or another doubt; inactive means flat fitted curve, though single readings scatter. Bounds are passed on as bounds.

Sequence of Lysosomal acid glucosylceramidase (Homo sapiens) (P04062 whole entry, looked up): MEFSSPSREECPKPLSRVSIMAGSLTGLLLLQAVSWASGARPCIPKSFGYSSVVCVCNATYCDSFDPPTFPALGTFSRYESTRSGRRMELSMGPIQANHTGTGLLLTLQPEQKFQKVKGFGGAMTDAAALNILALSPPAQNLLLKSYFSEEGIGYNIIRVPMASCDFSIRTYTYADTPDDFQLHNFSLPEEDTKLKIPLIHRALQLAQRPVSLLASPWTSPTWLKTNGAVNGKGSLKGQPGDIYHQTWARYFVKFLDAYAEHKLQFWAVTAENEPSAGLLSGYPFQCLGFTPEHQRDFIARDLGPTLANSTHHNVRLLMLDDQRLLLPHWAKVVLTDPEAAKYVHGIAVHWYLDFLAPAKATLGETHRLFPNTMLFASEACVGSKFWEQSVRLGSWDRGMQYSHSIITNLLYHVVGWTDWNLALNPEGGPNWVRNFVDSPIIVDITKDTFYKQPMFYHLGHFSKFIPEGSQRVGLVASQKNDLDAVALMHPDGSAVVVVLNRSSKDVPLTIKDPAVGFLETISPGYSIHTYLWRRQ

As to `CC(=O)N1CCC2(CC1)CN(Cc1cc(C(F)(F)F)cc(C(F)(F)F)c1)C2`, the values for the Potency in [1] and in assay [5] were > 11.4 µM (inactive) and > 46 µM (inactive), respectively. The values for the activity change, negative = inhibition in assay [2], in [3] and in assay [8] were 2.68% (inactive), 13.2% (inactive) and 4.71% (inactive), respectively. For the same compound, the activity, negative = inhibition in assay [4] is 11% (inactive). In addition, the Potency entry in assay [6] and in assay [7] was “inactive” throughout. For the same compound, the max response turned out to be 20.4% in [8] (setting [11]) and 27.2% in assay [8] (setting [12]). In addition, in [9], the outcome was inactive.
With `COCC(=O)N1CCC[C@@]2(CCN(c3ccccn3)C2)C1`, the Potency in assay [1] was > 11.4 µM (inactive); in [5], > 46 µM (inactive). Also, the activity change, negative = inhibition is -4.6% (inactive) in [2], -11.3% (inactive) in [3] and 2.24% (inactive) in [8]. The activity, negative = inhibition in [4] was -4.62% (inactive). The Potency entry in assay [6] and in assay [7] was “inactive” each time. The max response is -4.94% in [8] (setting [11]) and -1.36% in assay [8] (setting [12]). Further, in assay [9], the result was inactive.
With `COc1ccc(NC(=O)N2CCCC3(CCN(C(=O)c4ccncc4)CC3)C2)cc1`, the Potency in [1] is > 11.4 µM (inactive); in assay [5] it was > 46 µM (inactive). The activity change, negative = inhibition in assay [2] was -8.03% (inactive); in assay [3], -13.4% (inactive); in [8], 4.52% (inactive). For the same compound, the activity, negative = inhibition in assay [4] is -2.92% (inactive). Also, the Potency entry in assay [6] and in assay [7] was “inactive” in each case. For the same compound, the max response in assay [8] (setting [11]) worked out at 10.2%; in assay [8] (setting [12]) it was 18.3%. Besides, in [9], the result was inactive.
On to `COCC(=O)N1CCC[C@@]2(CCN(C(=O)Nc3ccccc3)C2)C1`, for which the results for the Potency in [1] and in [5] were > 11.4 µM (inactive) and > 46 µM (inactive), respectively. The activity change, negative = inhibition is -5.16% (inactive) in assay [2], 1.53% (inactive) in [3] and 5.08% (inactive) in assay [8]. The activity, negative = inhibition in [4] is -3% (inactive). Besides, the Potency entry in assay [6] and in [7] was “inactive” each time. Besides, the max response in assay [8] (setting [11]) stood at 3.08%; in assay [8] (setting [12]), 10.8%. Further, the result in assay [9] was inactive.
`O=C(c1cccc(F)c1)N1CCC[C@@]2(CCN(c3ccccn3)C2)C1`: the Potency in assay [1] was > 11.4 µM (inactive); in assay [5] it was > 46 µM (inactive). For the same compound, the activity change, negative = inhibition was -17% (inactive) in assay [2], -7.81% (inactive) in assay [3] and 6.88% (inactive) in assay [8]. Besides, the activity, negative = inhibition in assay [4] was -6.48% (inactive). The Potency entry in assay [6] and in assay [7] was “inactive” in each case. Besides, the max response in assay [8] (setting [11]) turned out to be 12.7%; in [8] (setting [12]), 23.1%. In addition, the outcome in [9] was inactive.
Take `COCC(=O)N1CCC2(CC1)CN(c1ccncc1)C2`: the values for the Potency in assay [1] and in [5] were > 11.4 µM (inactive) and > 46 µM (inactive), respectively. Besides, the values for the activity change, negative = inhibition in assay [2], in [3] and in [8] were -2.96% (inactive), 2.67% (inactive) and 2.59% (inactive), respectively. Moreover, the activity, negative = inhibition in assay [4] is -1.5% (inactive). Besides, the Potency result in assay [6] and in [7] was “inactive” in each case. Also, the max response in assay [8] (setting [11]) was 4.76%; in assay [8] (setting [12]), 11.2%. The outcome in [9] was inactive.
Turning to `O=C(Nc1ccccc1)N1CC2(CCN(S(=O)(=O)c3ccccc3)CC2)C1`, the Potency in [1] is > 11.4 µM (inactive); in assay [5], > 46 µM (inactive). The activity change, negative = inhibition in assay [2] was -1.41% (inactive); in [3], 16.1% (inactive); in assay [8], -5.83% (inactive). Moreover, in assay [4], the activity, negative = inhibition was -2.14% (inactive). Besides, the Potency entry in assay [6] and in [7] was “inactive” in each case. For the same compound, the activation in [10] is -12.4% (inactive). Also, the max response in [8] (setting [11]) is 0.332%; in [8] (setting [12]) it was -5.36%. The outcome in assay [9] was inactive.
